This note sets out measurements from PubChem BioAssay.

Test [1] can be described thus: anti-His antibody binders, primary screen, artefact control for SMM control protein annotation, biochemical, small-molecule microarray, 635 nm fluorescence (AID 1128).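 Note: score merges feature fluorescence with signal-to-noise for each printed compound spot.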 The conditions noted are these: anti-His Alexa647 antibody binding, higher = more signal.
For test [2], the system named is Human papillomavirus type 1a E7 protein (residues 1-88). As to the kind of experiment: HPV1a E7 small-molecule binders, primary screen, biochemical, small-molecule microarray, residues 1-88, 635 nm (AID 1129). Conditions: small-molecule microarray binding, fluorescence 635 nm; higher = more signal.
Test [3] has as its target Focal adhesion kinase 1 (Homo sapiens) (UniProt Q05397). The test is described as follows: small-molecule microarray binders of FAK, primary screen, biochemical, 635/667 nm fluorescence, BSA, DTT (AID 1130).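 Note: composite of spot emission at 667 nm and signal to noise over triplicate slides.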 The conditions noted are these: PTK2 binding, 635 nm fluorescence, higher = more signal.
Test [4] deals with Fibrinogen (Alexa647-labelled). As to the kind of experiment: fibrinogen binders on compound microarrays, profiling panel, artefact control for SMM control-protein annotation, biochemical, small-molecule microarray, 635/667 nm fluorescence (AID 1131).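 Note: z-score merges 667 nm fluorescence with per-spot signal-to-noise over triplicate slides.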 Conditions: fibrinogen-A647 binding fluorescence, higher = more signal.
The target of test [5] is Follistatin (Homo sapiens) (UniProt P19883). As to the kind of experiment: follistatin binders on small-molecule microarrays, primary screen, biochemical, small-molecule microarray, 635/667 nm fluorescence (AID 1132). Conditions: FST binding, 635 nm fluorescence, higher = more signal.
Test [6] addresses Fibroblast growth factor 2 (Homo sapiens) (UniProt P09038). The test is described as follows: FGF2 binders on small-molecule microarrays, primary screen, biochemical, small-molecule microarray, 635/667 nm fluorescence (AID 1133). The conditions noted are these: small-molecule microarray binding, FGF2, fluorescence 635/667; higher = more signal.
Test [7] is described as follows: mitochondrial membrane potential change in A549 cells, profiling panel, cell-based, JC-1 fluorescence, basal, 24 h, 100 nL (AID 1138).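 Note: A549 lung adenocarcinoma cells under basal conditions with no added stimulus; test concentration not given here.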 Conditions: higher = more signal.
Test [8] has as its system Lefty1. As to the kind of experiment: Lefty1 binders on small-molecule microarrays, primary screen, biochemical, small-molecule microarray, 635/667 nm fluorescence (AID 1139). Conditions: small-molecule microarray binding, fluorescence 635/667; higher = more signal.
In test [9] the test system is wheat germ agglutinin (Triticum aestivum), Alexa647-labelled. As to the kind of experiment: wheat germ agglutinin binders on compound microarrays, profiling panel, artefact control for SMM control-protein annotation, biochemical, small-molecule microarray, 635/667 nm fluorescence (AID 1140).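 Note: score merges 667 nm feature emission with signal to noise over triplicate slides.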 Conditions: WGA-A647 binding, 635 nm fluorescence, higher = more signal.
For test [10], the target named is Luciferin 4-monooxygenase (Photinus pyralis) (UniProt P08659). As to the kind of experiment: firefly luciferase enzyme inhibitors, primary screen, biochemical, luminescence, purified enzyme, 2006 set (AID 1141).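 Note: cell-free assay with purified firefly luciferase at 100 ng per well in PBS; test concentration not given here.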 Conditions: SteadyGlo luminescence, 30 min, higher = more signal, called active from +8 up or from −8 down.
Test [11] has as its system Wnt5a (protein binding on small-molecule microarray). The test is described as follows: Wnt5a binders on small-molecule microarray, primary screen, biophysical, 635/667 nm fluorescence (AID 1142).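 Note: fluorescence read at 667 nm with signal to noise per printed feature.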 Conditions: 635 nm fluorescence, higher = more signal.
Test [12] can be described thus: cell viability in Huh7 cells, primary screen, cytotoxicity control for HCV replication inhibitor project, CellTiter-Glo luminescence, basal, 48 h (AID 1143).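 Note: Huh7 hepatoma cells carrying a hepatitis C replication reporter with no stimulus; test concentration not given here.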 The conditions noted are these: Huh7 HCV replicon, higher = more signal, called active from +8 up or from −8 down.
The nature of test [13]: P. aeruginosa biofilm formation inhibitors, primary screen, PAO1 strain, BacTiter-Glo luminescence, LB-PBS (AID 1144). Conditions: 12 h, higher = more signal.
Test [14] in a line: CREB reporter modulators without forskolin, primary screen, cell-based, PC12, CRE-LacZ reporter, unstimulated (AID 1145). The conditions noted are these: no forskolin, luminescence, 4.5 h, higher = more signal, called active from +8 up or from −8 down.
Test [15] is described as follows: CREB reporter modulators under forskolin, primary screen, cell-based, PC12, CRE-LacZ reporter, forskolin-stimulated (AID 1146).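 Note: PC12 cells with 6xCRE LacZ reporter stimulated by forskolin 10 µM; beta-galactosidase reporter signal reflecting CREB driven transcription.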 The conditions noted are these: luminescence, 4.5 h, higher = more signal, called active from +8 up or from −8 down.
Test [16] addresses Streptavidin (Streptomyces avidinii) (UniProt P22629). As to the kind of experiment: streptavidin binders on small-molecule microarray, primary screen, artefact control for SMM compound annotation, biophysical, 635/667 nm fluorescence (AID 1147).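 Note: signal reflects streptavidin binding to arrayed compounds as a control protein.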 Conditions: streptavidin binding, higher = more signal.
Test [17] can be described thus: small-molecule binders of probe aInhba, primary screen, biochemical, small-molecule microarray, 635/667 nm fluorescence (AID 1148).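 Note: score merges 667nm spot fluorescence with signal-to-noise for antibody binding to printed compounds.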 Conditions: higher = more signal.
Test [18] addresses Torsin-1A (Homo sapiens) (UniProt O14656). The test is described as follows: torsin A binders from cell lysate, primary screen, small-molecule microarray, wild-type, 635/667 nm (AID 1149). Conditions: COS7 hTOR1A-WT lysate, 635 nm fluorescence, higher = more signal.
Test [19] has the same target. As to the kind of experiment: small-molecule binders of mutant TOR1A in lysate, primary screen, cell lysate, small-molecule microarray, COS7 lysate, 635/667 nm fluorescence (AID 1150).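 Note: score pools 667 nm emission and signal to noise measuring lysate protein binding.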 The conditions noted are these: COS7 hTOR1A mutant lysate, 635 nm fluorescence, higher = more signal.
Test [20] relates to Sonic hedgehog protein (Shh). As to the kind of experiment: small-molecule binders of Shh protein, primary screen, biochemical, small-molecule microarray, 635/667 nm fluorescence (AID 1151).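 Note: Shh protein binding to compounds spotted on small-molecule microarray slides; score combines spot fluorescence intensity with signal-to-noise across triplicate slides.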 The conditions noted are these: small-molecule microarray binding, 635 nm fluorescence; higher = more signal.

The structures appear in SMILES notation. Values joined by “and” are separate entries in the source; they are usually repeats but may differ in a detail not shown here. Identical values can stand only once. Active and inactive are the calls of the source. Unless noted, the rule behind the calls is not given here.

Sequence of Fibroblast growth factor 2 (Homo sapiens) (P09038 whole entry, looked up): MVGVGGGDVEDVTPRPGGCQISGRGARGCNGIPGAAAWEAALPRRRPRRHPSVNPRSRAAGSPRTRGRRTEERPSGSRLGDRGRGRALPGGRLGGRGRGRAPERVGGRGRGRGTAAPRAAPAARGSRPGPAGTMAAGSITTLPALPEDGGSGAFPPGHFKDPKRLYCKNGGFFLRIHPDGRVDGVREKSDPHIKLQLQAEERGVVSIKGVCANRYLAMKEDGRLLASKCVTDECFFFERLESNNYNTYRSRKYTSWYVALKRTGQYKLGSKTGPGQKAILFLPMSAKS
Sequence of Follistatin (Homo sapiens) (P19883 whole entry, looked up): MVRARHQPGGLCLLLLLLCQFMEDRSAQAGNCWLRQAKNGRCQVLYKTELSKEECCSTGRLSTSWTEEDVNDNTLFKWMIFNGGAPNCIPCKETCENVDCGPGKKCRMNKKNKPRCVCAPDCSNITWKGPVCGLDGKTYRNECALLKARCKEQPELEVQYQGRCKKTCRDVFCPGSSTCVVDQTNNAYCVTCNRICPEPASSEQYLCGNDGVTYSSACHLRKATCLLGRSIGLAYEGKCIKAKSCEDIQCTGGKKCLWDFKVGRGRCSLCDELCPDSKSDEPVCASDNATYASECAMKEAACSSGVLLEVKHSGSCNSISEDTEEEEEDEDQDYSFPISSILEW
Sequence of Streptavidin (Streptomyces avidinii) (P22629 whole entry, looked up): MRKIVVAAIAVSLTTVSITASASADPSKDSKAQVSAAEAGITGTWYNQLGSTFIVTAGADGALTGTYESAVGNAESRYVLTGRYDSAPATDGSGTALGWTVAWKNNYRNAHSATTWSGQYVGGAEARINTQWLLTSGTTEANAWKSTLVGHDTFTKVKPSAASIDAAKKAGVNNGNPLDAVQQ
Sequence of Torsin-1A (Homo sapiens) (O14656 whole entry, looked up): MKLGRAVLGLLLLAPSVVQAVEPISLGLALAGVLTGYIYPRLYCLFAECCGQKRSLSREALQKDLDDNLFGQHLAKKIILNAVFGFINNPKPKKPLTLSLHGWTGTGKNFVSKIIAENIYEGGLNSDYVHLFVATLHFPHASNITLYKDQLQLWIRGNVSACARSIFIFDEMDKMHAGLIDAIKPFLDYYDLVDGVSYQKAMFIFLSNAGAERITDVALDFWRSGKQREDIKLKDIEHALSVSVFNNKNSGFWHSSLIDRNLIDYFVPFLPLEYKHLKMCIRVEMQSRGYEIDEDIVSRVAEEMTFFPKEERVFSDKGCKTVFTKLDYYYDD
Sequence of Luciferin 4-monooxygenase (Photinus pyralis) (P08659 whole entry, looked up): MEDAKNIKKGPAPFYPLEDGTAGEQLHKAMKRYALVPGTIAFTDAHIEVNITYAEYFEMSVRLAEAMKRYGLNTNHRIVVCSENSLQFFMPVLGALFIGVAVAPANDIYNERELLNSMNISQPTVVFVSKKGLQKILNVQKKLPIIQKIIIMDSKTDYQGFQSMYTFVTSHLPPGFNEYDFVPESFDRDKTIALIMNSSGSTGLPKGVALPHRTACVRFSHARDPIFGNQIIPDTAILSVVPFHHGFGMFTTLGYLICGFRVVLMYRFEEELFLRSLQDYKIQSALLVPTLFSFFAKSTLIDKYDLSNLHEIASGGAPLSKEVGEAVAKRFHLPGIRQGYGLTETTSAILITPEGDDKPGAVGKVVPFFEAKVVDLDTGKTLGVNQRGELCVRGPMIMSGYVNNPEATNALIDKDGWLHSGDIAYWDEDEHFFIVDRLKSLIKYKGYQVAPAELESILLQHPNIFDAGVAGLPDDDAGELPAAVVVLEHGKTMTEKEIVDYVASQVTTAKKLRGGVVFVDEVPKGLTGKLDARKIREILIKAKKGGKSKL
Sequence of Focal adhesion kinase 1 (Homo sapiens) (Q05397 whole entry, looked up): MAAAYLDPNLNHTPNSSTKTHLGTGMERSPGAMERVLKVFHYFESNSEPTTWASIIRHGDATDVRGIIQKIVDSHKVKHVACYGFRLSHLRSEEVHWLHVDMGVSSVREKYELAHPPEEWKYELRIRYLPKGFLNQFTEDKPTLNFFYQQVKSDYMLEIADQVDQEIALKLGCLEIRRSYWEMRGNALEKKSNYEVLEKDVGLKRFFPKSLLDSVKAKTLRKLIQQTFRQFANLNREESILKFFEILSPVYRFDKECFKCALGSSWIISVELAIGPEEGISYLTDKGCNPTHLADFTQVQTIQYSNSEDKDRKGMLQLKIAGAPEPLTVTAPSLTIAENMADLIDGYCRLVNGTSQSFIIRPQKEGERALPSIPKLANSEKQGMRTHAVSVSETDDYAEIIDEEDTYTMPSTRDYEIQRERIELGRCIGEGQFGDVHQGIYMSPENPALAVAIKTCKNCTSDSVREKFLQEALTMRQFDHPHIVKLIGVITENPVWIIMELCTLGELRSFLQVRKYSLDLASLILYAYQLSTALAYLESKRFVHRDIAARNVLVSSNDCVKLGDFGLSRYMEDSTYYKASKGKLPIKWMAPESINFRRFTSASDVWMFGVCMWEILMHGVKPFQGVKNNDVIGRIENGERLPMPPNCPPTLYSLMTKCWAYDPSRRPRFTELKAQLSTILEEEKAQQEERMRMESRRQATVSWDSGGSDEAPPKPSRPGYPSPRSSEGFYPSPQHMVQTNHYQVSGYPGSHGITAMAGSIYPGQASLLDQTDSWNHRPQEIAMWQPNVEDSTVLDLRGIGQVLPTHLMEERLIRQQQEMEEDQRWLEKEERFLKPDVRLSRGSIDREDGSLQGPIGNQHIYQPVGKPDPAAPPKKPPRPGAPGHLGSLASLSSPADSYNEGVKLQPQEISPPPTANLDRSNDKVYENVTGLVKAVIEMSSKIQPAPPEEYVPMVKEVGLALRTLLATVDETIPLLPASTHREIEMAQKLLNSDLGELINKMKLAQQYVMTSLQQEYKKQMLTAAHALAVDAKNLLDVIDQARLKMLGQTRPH

`C=CCN(C(=O)C1N(c2c(Cl)cccc2CO)C(=O)C2C(C(=O)O)C3C=CC21O3)C(C)(C)C` (stereo not given): the composite z-score in test [1] was -0.687 and -0.455; in [2], 0.0063 and -0.941; in test [3], -0.0019 and 0.0154; in test [4] it was -0.925 and -0.724; in [5] it was -0.85 and -0.957; in test [6] it was -1.46 and -0.409. The composite z-score in [8] was -1.33 and -1.93; in [9] it was -0.0278 and -0.665; in [11], -0.948 and -0.619; in test [16], 0.163 and -1.11; in test [17], -0.702 and -0.213; in [18], -2.54 and -1.22. The composite z-score is -1.62 and -1.73 in test [19]; -1.17 and -0.681 in test [20]. Also, the z-score in test [7] was -0.868 and 1.49; in [10], 1.15 (inactive) and -1.5 (inactive); in [12] it was -0.488 (inactive) and 0.0489 (inactive); in [13] it was -0.774 (inactive) and -0.443 (inactive); in test [14], -1.44 (inactive) and 0.329 (inactive); in test [15], -0.219 (inactive) and -0.51 (inactive).
As for `C=C[C@H](C)[C@H](O)c1ccc(O)c2ccccc12`, the composite z-score in [1] is 2.31 and -0.782; in test [2], -0.402 and -0.622; in test [3], -0.0703 and -0.493; in [4], -0.22 and -0.58; in test [5], 0.0456 and 0.32; in test [6], -0.671 and 1.31. The composite z-score in test [8] is -0.494 and 0.152; in test [9] it was -0.0985 and -0.45; in test [11], -0.455 and 0.247; in test [16] it was -0.663 and -0.935; in test [17], -0.206 and -0.182; in [18] it was -1.49 and -0.75. Also, the composite z-score was -0.0641 and 0.204 in [19]; 0.153 and 1.7 in [20]. Also, the z-score in test [7] was -0.145 and 1.39; in test [10], -1 (inactive) and -2.28 (inactive); in test [12] it was -1.69 (inactive) and 0.651 (inactive); in test [13] it was -0.143 (inactive) and -0.287 (inactive); in [14], 0.833 (inactive) and 1.94 (inactive); in test [15], 1.13 (inactive) and -0.456 (inactive).
With `CC(C)CON=C1C[C@@H](O)[C@@H](O)[C@@H]2[C@@H]3C(=O)N(c4cccc(Oc5ccccc5)c4)C(=O)[C@@H]3CC[C@H]12`, the composite z-score in test [1] was 0.348; in [2], 0.347; in test [3] it was -0.195; in test [4] it was 0.202; in test [5] it was 0.39; in test [6], 0.397. Also, the composite z-score was 0.349 in [8]; 0.196 in test [9]; 0.738 in test [11]; 0.804 in test [16]; -0.102 in test [17]; -0.243 in test [18]. Further, the composite z-score in test [19] stood at 0.22; in test [20], 0.697. The z-score is 0.0506 in test [7]; 0.527 (inactive) in test [10]; -0.158 (inactive) in test [12]; 0.198 (inactive) in test [13]; -0.292 (inactive) in test [14]; 0.235 (inactive) in [15].
Turning to `C=CCN(CCCC)C(=O)C(c1cccs1)N(C(=O)/C=C\C(=O)O)c1ccc(CCO)cc1` (stereo not given), the composite z-score was 1.25 and -2.52 in test [1]; -0.505 and -1.38 in [2]; -0.504 and -1.21 in test [3]; -1.08 and -1.59 in test [4]; -1.43 and -2.34 in test [5]; -1.47 and -2.18 in [6]. For the same compound, the composite z-score was -1.58 and -2.71 in [8]; 0.266 and -2.25 in test [9]; -0.118 and -0.341 in [11]; -0.874 and -1.49 in [16]; -0.195 and -0.331 in test [17]; -1.2 and -3.21 in test [18]. Besides, the composite z-score is -2.35 and -1.52 in test [19]; -0.463 and -1.18 in test [20]. Moreover, the z-score in [7] is 0.65 and 0.624; in test [10], -2.48 (inactive) and -2.8 (inactive); in test [12] it was 0.197 (inactive) and 0.617 (inactive); in [13] it was -0.568 (inactive) and 0.123 (inactive); in [14], -0.0818 (inactive) and 0.195 (inactive); in test [15] it was -0.21 (inactive) and -0.185 (inactive).
